Assay [1] has as its target Nuclear receptor coactivator 3 (Homo sapiens) (UniProt Q9Y6Q9). The experiment in a line: NCOA3 GAL4-fusion reporter inhibition – cell-based, luminescence, quadruplicate, confirmation (AID 588792;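 active = mean inhibition over 43.08%, the solvent-only control mean plus 3 SD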;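 also: 0% = DMSO treated cells and 100% = gossypol at 36 µM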). As to conditions: HEK293 GAL4-SRC3 luciferase reporter, at 3.6 µM, active compounds read high.
Assay [2] relates to transactivating tegument protein VP16 (Human herpesvirus 1), Gal4-VP16 luciferase reporter. The experiment in a line: repression of VP16-driven luciferase reporter – cell-based, luminescence, high throughput, counter-screen for SRC3 inhibitor project (AID 588794; in the data active = inhibition above about 30%). As to conditions: mammalian cells, at 3.6 µM, active compounds read high.
Assay [3] addresses Nuclear receptor coactivator 1 (Homo sapiens) (UniProt Q15788). Kind of assay: NCOA1 GAL4-fusion reporter inhibition – cell-based, luminescence, quadruplicate, confirmation (AID 588820).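 Also: 0% = DMSO wells and 100% = gossypol 36 µM treated wells.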 The settings on record: HEK293 GAL4-SRC1 luciferase reporter, at 3.6 µM, active compounds read high.
Assay [4] is described as follows: repression of VP16-driven luciferase reporter – cell-based, luminescence, high throughput, counter-screen for SRC1 inhibitor project (AID 588824; in the data active = inhibition above about 25%). The settings on record: cell-based VP16 transactivation luciferase luminescence; at 3.6 µM; active compounds read high.
Assay [5] deals with transactivating tegument protein VP16 (Human herpesvirus 1). The experiment in a line: compounds suppressing VP16-driven luciferase signal – cell-based, luminescence, single concentration, counter-screen for SRC2 inhibitor project (AID 652007; in the data active = inhibition above about 36%). The settings on record: cell-based VP16 transactivation luciferase reporter, at 8.9 µM, active compounds read high.
For assay [6], the target named is Nuclear receptor coactivator 2 (Homo sapiens) (UniProt Q15596). The experiment in a line: inhibition of GAL4-SRC2 driven luciferase expression – cell-based, luminescence, HEK293, triplicate, confirmation (AID 652008;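 active = mean inhibition above 46.5%, the solvent-only control mean plus 3 SD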;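 also: 0% = DMSO-treated cells and 100% = Gossypol at 36 µM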). As to conditions: HEK293 GAL4-SRC2 luciferase reporter, at 8.9 µM, active compounds read high.

Calls of active or inactive are those of the source.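 The calls were made as follows, unless noted: active = mean inhibition above 46.68%, the untreated control wells mean plus 3 SD; inactive = the rest.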

Chain of Nuclear receptor coactivator 2 (Homo sapiens) (Q15596 whole entry, looked up, the tested form may be a part): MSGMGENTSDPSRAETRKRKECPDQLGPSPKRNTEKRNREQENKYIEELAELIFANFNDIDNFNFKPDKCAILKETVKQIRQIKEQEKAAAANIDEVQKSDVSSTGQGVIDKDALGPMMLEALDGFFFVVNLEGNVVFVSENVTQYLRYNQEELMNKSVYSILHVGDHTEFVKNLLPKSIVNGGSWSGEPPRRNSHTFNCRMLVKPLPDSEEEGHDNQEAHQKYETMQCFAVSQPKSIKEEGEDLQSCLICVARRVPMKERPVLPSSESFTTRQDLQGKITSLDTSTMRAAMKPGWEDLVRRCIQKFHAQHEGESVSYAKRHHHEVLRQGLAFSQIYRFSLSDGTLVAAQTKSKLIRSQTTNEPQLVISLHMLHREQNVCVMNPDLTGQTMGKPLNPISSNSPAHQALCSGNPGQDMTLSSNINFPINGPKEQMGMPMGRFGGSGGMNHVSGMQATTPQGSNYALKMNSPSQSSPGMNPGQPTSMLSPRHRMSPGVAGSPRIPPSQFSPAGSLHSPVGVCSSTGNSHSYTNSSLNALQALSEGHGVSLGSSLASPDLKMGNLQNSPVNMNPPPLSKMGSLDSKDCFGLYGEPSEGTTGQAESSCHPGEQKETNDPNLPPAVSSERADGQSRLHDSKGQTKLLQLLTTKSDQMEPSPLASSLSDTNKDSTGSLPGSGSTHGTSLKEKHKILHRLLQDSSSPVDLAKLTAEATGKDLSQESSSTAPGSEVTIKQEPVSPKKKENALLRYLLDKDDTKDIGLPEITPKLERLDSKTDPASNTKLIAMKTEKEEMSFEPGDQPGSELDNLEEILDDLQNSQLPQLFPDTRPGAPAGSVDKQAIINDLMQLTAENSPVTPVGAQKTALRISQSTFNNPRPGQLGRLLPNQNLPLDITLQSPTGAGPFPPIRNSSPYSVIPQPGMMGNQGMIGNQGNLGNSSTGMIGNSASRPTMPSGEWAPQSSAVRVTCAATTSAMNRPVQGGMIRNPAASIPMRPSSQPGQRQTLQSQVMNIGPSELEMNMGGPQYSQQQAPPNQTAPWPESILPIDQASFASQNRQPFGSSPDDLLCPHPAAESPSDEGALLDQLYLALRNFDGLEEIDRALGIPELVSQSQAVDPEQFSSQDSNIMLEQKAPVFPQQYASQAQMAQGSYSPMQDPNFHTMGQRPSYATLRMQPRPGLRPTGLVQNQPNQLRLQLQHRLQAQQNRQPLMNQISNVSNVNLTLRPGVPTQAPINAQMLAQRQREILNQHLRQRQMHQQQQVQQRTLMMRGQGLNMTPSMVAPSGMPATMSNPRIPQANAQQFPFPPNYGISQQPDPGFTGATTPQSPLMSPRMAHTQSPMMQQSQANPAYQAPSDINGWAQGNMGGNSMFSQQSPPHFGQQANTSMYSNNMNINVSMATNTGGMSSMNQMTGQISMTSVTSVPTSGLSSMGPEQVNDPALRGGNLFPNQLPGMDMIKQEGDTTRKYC
Chain of Nuclear receptor coactivator 1 (Homo sapiens) (Q15788 whole entry, looked up, the tested form may be a part): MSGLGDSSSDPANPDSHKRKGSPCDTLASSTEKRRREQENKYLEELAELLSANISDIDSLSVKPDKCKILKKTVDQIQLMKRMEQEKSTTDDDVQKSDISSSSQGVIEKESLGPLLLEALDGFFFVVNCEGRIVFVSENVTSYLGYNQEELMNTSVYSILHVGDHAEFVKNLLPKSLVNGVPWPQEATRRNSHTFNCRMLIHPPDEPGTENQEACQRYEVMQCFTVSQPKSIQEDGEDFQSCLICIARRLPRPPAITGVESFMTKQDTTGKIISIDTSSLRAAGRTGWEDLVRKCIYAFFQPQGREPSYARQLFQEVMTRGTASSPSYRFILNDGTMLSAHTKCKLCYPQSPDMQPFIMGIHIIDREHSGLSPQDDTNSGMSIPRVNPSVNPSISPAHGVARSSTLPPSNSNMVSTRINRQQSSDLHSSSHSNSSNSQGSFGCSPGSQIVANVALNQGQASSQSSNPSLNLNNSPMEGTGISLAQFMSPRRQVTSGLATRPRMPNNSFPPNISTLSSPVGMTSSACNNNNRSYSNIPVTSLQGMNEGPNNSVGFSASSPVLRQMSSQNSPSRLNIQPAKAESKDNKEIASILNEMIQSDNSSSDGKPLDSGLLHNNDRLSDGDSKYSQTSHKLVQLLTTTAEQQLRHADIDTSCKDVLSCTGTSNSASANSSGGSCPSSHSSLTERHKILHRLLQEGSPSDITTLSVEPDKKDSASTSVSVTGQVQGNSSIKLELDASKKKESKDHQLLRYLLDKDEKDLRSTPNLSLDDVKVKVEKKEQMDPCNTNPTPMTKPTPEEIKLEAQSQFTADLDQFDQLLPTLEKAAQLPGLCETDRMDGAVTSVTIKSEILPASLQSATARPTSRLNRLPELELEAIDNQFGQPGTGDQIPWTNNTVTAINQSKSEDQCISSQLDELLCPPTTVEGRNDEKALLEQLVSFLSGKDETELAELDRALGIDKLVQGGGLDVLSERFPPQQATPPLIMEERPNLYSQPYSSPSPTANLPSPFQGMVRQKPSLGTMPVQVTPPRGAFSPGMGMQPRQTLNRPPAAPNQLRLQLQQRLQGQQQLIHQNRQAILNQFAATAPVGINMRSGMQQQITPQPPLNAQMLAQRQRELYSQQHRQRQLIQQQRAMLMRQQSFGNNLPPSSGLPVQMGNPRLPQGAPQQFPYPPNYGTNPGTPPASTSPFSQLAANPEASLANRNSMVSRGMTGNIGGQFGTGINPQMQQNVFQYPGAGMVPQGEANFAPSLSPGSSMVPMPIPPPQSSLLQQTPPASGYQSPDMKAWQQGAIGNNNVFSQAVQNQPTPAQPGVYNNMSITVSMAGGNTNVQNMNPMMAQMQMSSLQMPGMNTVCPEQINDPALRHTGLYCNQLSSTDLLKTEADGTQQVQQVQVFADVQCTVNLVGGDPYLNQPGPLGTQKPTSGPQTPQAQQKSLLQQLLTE
Chain of Nuclear receptor coactivator 3 (Homo sapiens) (Q9Y6Q9 whole entry, looked up, the tested form may be a part): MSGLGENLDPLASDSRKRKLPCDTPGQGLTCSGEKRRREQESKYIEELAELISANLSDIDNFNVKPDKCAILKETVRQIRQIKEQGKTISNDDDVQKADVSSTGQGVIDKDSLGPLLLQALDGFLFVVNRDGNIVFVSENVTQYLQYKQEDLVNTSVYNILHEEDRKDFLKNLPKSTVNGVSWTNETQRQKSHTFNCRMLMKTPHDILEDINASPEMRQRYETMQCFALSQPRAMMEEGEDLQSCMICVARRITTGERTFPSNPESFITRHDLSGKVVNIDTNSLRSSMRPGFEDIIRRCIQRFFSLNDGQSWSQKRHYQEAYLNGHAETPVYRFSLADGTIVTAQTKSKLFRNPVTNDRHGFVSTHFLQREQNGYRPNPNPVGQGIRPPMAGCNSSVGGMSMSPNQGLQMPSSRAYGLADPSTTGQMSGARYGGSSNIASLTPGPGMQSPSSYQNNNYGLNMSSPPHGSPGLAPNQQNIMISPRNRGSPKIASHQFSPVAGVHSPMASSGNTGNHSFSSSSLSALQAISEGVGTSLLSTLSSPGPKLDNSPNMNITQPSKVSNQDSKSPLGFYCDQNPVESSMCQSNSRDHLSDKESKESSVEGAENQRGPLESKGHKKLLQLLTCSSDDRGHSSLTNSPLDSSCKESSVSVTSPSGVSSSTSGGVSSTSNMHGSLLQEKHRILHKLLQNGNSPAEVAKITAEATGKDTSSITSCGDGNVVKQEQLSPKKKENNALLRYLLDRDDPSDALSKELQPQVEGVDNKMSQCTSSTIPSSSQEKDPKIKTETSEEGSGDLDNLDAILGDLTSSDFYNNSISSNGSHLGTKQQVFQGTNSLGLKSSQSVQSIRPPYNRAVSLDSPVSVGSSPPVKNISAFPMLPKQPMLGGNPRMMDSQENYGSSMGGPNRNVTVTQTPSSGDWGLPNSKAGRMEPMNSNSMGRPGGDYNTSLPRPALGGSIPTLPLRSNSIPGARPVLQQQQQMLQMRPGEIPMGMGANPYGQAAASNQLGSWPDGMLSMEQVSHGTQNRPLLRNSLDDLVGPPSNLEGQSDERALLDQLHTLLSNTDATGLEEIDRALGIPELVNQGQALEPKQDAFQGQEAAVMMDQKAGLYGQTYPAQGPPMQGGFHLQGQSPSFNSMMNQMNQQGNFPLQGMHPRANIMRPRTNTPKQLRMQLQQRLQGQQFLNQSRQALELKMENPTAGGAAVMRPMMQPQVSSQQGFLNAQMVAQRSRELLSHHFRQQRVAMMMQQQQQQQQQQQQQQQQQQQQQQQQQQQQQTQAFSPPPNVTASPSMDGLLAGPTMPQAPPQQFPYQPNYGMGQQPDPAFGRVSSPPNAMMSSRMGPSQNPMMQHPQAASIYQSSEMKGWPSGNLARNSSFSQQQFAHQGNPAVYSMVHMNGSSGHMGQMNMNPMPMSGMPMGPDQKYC

Consider `CCn1c(Oc2ccccc2C)nc2c1c(=O)n(C)c(=O)n2C`, for which the inhibition in assay [1] is 51.9% (active); in assay [2] it was 34.7% (active); in assay [3] it was 51.5% (active); in assay [4], 30.6% (active); in assay [5], 14.5% (inactive); in assay [6], 40.9% (inactive).
With `CCC(=O)NC(c1ccc(C)cc1)c1ccc2cccnc2c1O` (configuration not stated), the inhibition in assay [1] is 55.7% (active); in assay [2], 38.1% (active); in assay [3], 45.3% (inactive); in assay [4], 53.4% (active); in assay [5] it was -3.42% (inactive); in assay [6], 24.4% (inactive).
As to `COc1ccc(-c2[nH]ncc2-c2ccc3c(c2)OCCO3)c(O)c1`, the inhibition in assay [1] was 74.4% (active); in assay [2] it was 58.3% (active); in assay [3] it was 72% (active); in assay [4] it was 59.5% (active); in assay [5], 11.7% (inactive); in assay [6], 47.5% (active).
With `COc1ccc(Cc2nnc(N/N=C/c3ccccc3O)[nH]c2=O)cc1OC`, the inhibition is 84.5% (active) in assay [1]; 77% (active) in assay [2]; 76.7% (active) in assay [3]; 82.6% (active) in assay [4]; 21.2% (inactive) in assay [5]; 38.8% (inactive) in assay [6].
As for `COc1ccccc1/C=C/C(=O)c1c2c(c(C)[nH]c1=O)CCCC2`, the inhibition in assay [1] was 46.6% (active); in assay [2], 49.9% (active); in assay [3], 59% (active); in assay [4] it was 44.1% (active); in assay [5] it was 34.1% (inactive); in assay [6] it was 39% (inactive).
In the case of `CCOc1ccc(Nc2ncnc3ccc([N+](=O)[O-])cc23)cc1`, the inhibition in assay [1] is 70% (active); in assay [2], 43.6% (active); in assay [3], 65.8% (active); in assay [4], 53.7% (active); in assay [5], -19.7% (inactive); in assay [6] it was 47.4% (active).
In the case of `C=CCn1c(C)cc(C(=O)COc2ccc(C)nc2[N+](=O)[O-])c1C`, the inhibition in assay [1] is 33.7% (inactive); in assay [2], -8.11% (inactive); in assay [3] it was 9.64% (inactive); in assay [4], -12.6% (inactive); in assay [5], -4.94% (inactive); in assay [6], 65.9% (active).
